Compounds with a hit are over-represented: about 5.3% of the library has one in this group of screens.
Sfp inh – Sfp phosphopantetheinyl transferase inhibition | Q9F4F7 | Biochemical Sfp PPTase activity, qHTS | Potency, µM, for the others: largest response in the series, negative = inhibition, hits mostly inhibitors | 310,000 compounds, 3.5% hits | AID 1490;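 note: the enzyme is Sfp with the accession as filed and its product quenches rhodamine fluorescence; potency is the fitted concentration of half-maximal effect; 0% = enzyme reaction without inhibitor and -100% = no enzyme wells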
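Buffer: 50 mM Hepes-Na pH 7.6, 10 mM MgCl2, 0.01% Nonidet P-40, 0.01% BSA. Enzyme 15 nM, pre-exposed to compound 15 min; substrates then added and fluorescence change tracked over 30 min.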
Tau fibril FP – inhibitors of human tau fibril formation. K18 P301L tau heparin fibrillization, Alexa594 FP, 6 h. Potency, µM (doses to about 57.7 µM), without a hit: at the top dose activity, negative = inhibition, most hits filed as inhibitors. 280,000 compounds, 0.39% hits. AID 1468; note: potency is the fitted concentration of half-maximal effect; % is set by controls: 0 for no effect and ±100 for the full control effect; nearly all actives have a fitted effect of over 55% in size
Target sequence (P10636 561-689 P618L limits assumed): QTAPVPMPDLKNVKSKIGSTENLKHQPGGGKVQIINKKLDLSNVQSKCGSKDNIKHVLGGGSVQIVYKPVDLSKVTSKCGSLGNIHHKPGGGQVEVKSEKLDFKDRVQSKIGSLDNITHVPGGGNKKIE
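Steps: dispense K18 P301L tau (15 uM plus 0.24 uM Alexa 594 tracer, final) in pH 7 sodium acetate; add compound; add heparin (20 uM final); incubate 6 hr, 37 C; add ThT (30 uM final); after 1 hr ambient, read FP.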
Coupling enz – coupling enzyme interference in Giardia aldolase counter-screen; coupling enzyme system counterscreen, AmpLite Red fluorescence; activity change, negative = inhibition, % at 58.2 µM, hits read low; 290,000 compounds, 0.67% hits; AID 2472; in the data active = activity change below about -30%; note: % is set by controls: 0 for no effect and ±100 for the full control effect
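First, compound is pin-transferred into glyceraldehyde-3-phosphate coupling-enzyme reagent at 57.5 uM final and held 10 min at RT. Next, substrate, coupling system and AmpLite Red are added. After 20 min RT, fluorescence (525/598 nm) is read.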
Tau ThT inhib – inhibitors of human tau fibril formation, thioflavin T binding; P10636; Potency, µM (series often up to 57.4 µM), without a hit: at the highest dose activity, negative = inhibition, usual class: inhibitors; AID 1460; 270,000 compounds, 2.1% hits; recombinant tau K18 P301L, heparin-induced fibrillization, ThT fluorescence; note: potency is the fitted concentration of half-maximal effect; % is set by controls: 0 for no effect and ±100 for the full control effect; nearly all actives have a fitted effect of over 55% in size
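K18 P301L tau (15 uM + 0.24 uM Alexa 594-tagged), heparin 20 uM, NaOAc pH 7, 6 h 37 C; ThT 30 uM, 1 h RT, ex 450/em 510 nm.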
Tau fluor cs – counter-screen for tau fibril formation inhibitors | 280,000 compounds, 0.93% hits | Potency, µM (doses to about 57.7 µM), inactives show at the highest dose activity change, negative = decrease | tau K18 P301L Alexa594 fluorescence, heparin fibrillization; note: potency is the fitted concentration of half-maximal effect; % is set by controls: 0 for no effect and ±100 for the full control effect; nearly all actives have a fitted effect of over 55% in size
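Human K18 P301L tau (15 uM unlabeled plus 0.24 uM Alexa 594-labeled, final) in 100 mM sodium acetate pH 7 was mixed with compound and 20 uM heparin and incubated 6 hr at 37 C.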
JMJD2E inh – blocks human JMJD2E demethylase activity | AID 2147 | 230,000 compounds, 1.6% hits | Potency, µM (doses to about 57.1 µM), for inactives: top-dose activity change, negative = inhibition, hits mostly inhibitors | JMJD2E catalytic domain, FDH-coupled NADH fluorescence (FDH is formaldehyde dehydrogenase) | B2RXH2; active = well fitted inhibition curve with a large enough effect, not every such curve was filed as active; inconclusive = small, poorly fitted or top-dose-only effect, or another doubt; inactive = no such curve, though single readings can be large or run the other way;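 note: potency is the fitted concentration of half-maximal effect; 0% = wells with enzyme and -100% = buffer wells without enzyme; nearly all actives have a fitted effect of over 50% in size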
Target sequence (B2RXH2 1-337 limits assumed): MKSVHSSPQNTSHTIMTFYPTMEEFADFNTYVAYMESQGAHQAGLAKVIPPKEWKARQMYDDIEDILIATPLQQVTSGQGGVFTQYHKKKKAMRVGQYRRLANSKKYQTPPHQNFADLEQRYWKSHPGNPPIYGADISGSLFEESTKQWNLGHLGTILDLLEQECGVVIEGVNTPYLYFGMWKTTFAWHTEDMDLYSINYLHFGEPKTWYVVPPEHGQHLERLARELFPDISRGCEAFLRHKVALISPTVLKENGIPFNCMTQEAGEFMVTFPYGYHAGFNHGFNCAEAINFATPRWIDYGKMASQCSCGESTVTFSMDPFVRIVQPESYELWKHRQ
Tau fibril TEM – Inhibits tau K18 fibrillization by TEM grading; fibril grade (0 = clumped fibrils, 4 = only tiny pieces) (test concentration not listed); 45 compounds, 70% hits; AID 1719; recombinant tau K18 P301L fibrillization, TEM grading; hits give high values; shares compounds with Tau ThT inhib;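 active = compounds whose electron micrographs showed tau fibrils broken into shorter filaments or fragments, graded high on fibril breakup; inconclusive = micrographs gave an unclear fibril picture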
tau fibril sed – reduces sedimented tau K18 P301L aggregates | inhibition, % at 100 µM | AID 1720 | shares compounds with Tau ThT inhib | 110 compounds, 50% hits | recombinant tau K18 P301L (four-repeat tau fragment), sedimentation SDS-PAGE densitometry; in the data active = inhibition above about 40%; inconclusive = no clear call, values can overlap the other calls; inactive = below about 18%
* marks the source's active call; other numbers are inactive results; ? = inconclusive; . = not tested or not shown; ! = not active in a repeat; [ ] = remark or other dose. Unless noted, calls come from the whole dose curve; as a rule, active = well fitted curve in the direction sought with a large enough effect; inconclusive = small, poorly fitted or top-dose-only effect, or another doubt; inactive = no such curve, though single readings can be large; an effect the other way counts as inactive or inconclusive.

SMILES	Sfp inh	Tau fibril FP	Coupling enz	Tau ThT inhib	Tau fluor cs	JMJD2E inh	Tau fibril TEM	tau fibril sed
CN(c1ccccc1)S(=O)(=O)c1nnc(NC(=O)COc2ccccc2)s1	13%	?	.	?	?	.	.	?
COCOc1c2c(c(OCOC)c3c(OCOC)cccc13)/C(=N/NS(C)(=O)=O)C1=C2CCCC1	-1%	5%	-9	-14%	-16%	?	.	.
COC(=O)c1ccccc1NC(=O)CSc1nc2sc3c(c2c(=O)[nH]1)CCCC3	.	14µM*	.	7.9µM*	?	.	2*	58*
Nc1nc2cc(S(=O)(=O)NC3=NCCCCC3)ccc2s1	?	?	3	5µM*	-25%	-12%	2*	69*
O=C(Nc1nnc(S(=O)(=O)Nc2ccccc2)s1)C1CCCCC1	8%	-18%	3	?	?	.	.	10
O=C(Nc1ccccc1N1CCCC1)c1ccc(Br)o1	-1%	8%	1	2%	-1%	-6%	.	.
CCCCNC(=O)CSc1nc2cc3c(cc2c(=O)n1CCCC(=O)NCc1ccc2c(c1)OCO2)OCO3	.	?	.	14%	0%	.	.	.
NC[C@@H](O)c1ccc(O)c(O)c1	?	?	-36*!	?	-15%	3.5µM*	.	18
COc1ccc2c(c1)c(CC(=O)N1CCOCC1)c(C)n2C(=O)c1ccc(Cl)cc1	22%	8%	1	-6%	-5%	6%	.	9
COc1ccc(NC(=O)C2CCN(S(=O)(=O)c3c(C)noc3/C=C/c3cccs3)CC2)cc1Cl	.	16µM*	.	5%	-18%	.	.	8
CN(C)C(=O)c1ccc(-c2cc[nH]c(=O)c2N)cc1	.	.	.	.	.	.	0	48*
COCOc1ccc(Br)cc1C(=O)[C@H]1O[C@H]1c1cccc(OC)c1	15%	-5%[11.6 µM]	-1	-11%[11.5 µM]	-15%[11.6 µM]	.	.	.
CN=c1scc(C)n1/N=C/c1ccc(O)cc1	-5%	10%	-3	?	-25%	-3%	.	.
Cc1ccc(N2C(=O)SC(Cc3ccccc3)C2=O)cc1 (stereo unspecified)	22µM*	?	8	?	-24%	?	?	?
Cc1nc2ccccc2oc1=O	-3%	10%	0	?	?	5%	.	13
Cc1ccc(NC(=O)CSc2nc(N)cc(=O)[nH]2)cc1S(=O)(=O)N1CCOCC1	19%	-7%	6	-14%	-13%	0%	.	.
CCOC(=O)c1c(C)[nH]c(CCC(=O)Nc2ccc(Cl)cc2C)c1C	.	0%	.	-14%	-22%	.	.	.
Nc1cc(-c2ccccc2)ccc1O	-15%	5%	-4	?	-21%	?	.	.
COc1cc(/C=N/N=C2/NC(=O)C(CC(=O)O)S2)ccc1OCc1ccc(Cl)cc1 (stereo unspecified)	-5%	12%	5	-8%	4%	-14%	.	18
CCCn1c(=O)c2sccc2n2c(CCCC(=O)NC3CCC(C)CC3)nnc12 (stereo unspecified)	.	-6%	.	-5%	-6%	.	.	.
COC(=O)C1=C(C)[C@@H](O)[C@@H](C)[C@](C)(c2cc(OC)c(C)c(OC)c2COc2ccccc2)O1	-8%	-3%	1	-6%	-10%	0%	.	.
CN(C)S(=O)(=O)c1cccc(N=C2NN=C(c3ccccc3)CS2)c1	10%	?	0	8.9µM*	?	-2%	3*	?
Cc1cccc(N2CCN(c3nc4ccc(C)cc4n4cnnc34)CC2C)c1 (stereo unspecified)	.	-3%	.	?	?	.	.	.
O=C(NCc1cccnc1)C1CCN(S(=O)(=O)c2cccs2)CC1	14%	?	-3	4µM*	4.5µM*[quencher]	-4%	.	13

Screening data from PubChem BioAssay.
